ALDH1A1 inh – qHTS Assay for Inhibitors of Aldehyde Dehydrogenase 1 (ALDH1A1); Aldehyde dehydrogenase 1A1 (Homo sapiens), P00352; Purified ALDH1A1, NADH fluorescence, propionaldehyde substrate; Potency, µM (highest dose often 75.3 µM), inactives show at the top dose activity, negative = inhibition, actives largely listed as inhibitors; hit rate 7.3% among 220,000; active = well fitted inhibition curve with a large enough effect, not every such curve was filed as active; inconclusive = small, poorly fitted or top-dose-only effect, or another doubt; inactive = no such curve, though single readings can be large or run the other way;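 also: plate controls were no enzyme wells and a reference inhibitor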
Target sequence (P00352 whole entry, looked up): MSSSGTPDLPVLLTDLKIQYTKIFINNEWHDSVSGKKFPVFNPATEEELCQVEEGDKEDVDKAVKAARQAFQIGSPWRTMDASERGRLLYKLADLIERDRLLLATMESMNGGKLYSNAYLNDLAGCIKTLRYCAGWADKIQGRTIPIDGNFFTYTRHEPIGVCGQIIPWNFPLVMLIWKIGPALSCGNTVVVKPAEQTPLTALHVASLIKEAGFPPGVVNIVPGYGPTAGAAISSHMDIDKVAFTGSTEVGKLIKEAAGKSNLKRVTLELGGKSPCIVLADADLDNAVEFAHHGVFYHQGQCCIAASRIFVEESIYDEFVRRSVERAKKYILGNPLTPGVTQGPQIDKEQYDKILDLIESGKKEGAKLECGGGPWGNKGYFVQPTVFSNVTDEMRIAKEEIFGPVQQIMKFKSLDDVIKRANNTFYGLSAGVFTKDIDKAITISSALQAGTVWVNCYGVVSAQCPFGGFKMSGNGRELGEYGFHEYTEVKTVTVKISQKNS
Sfp PPTase inh – qHTS Assay for Inhibitors of Bacillus subtilis Sfp phosphopantetheinyl transferase (PPTase). 4'-phosphopantetheinyl transferase ffp (Bacillus subtilis), Q9F4F7. Biochemical Sfp PPTase activity, qHTS. Potency, µM, inactives show largest response in the series, negative = inhibition, hits mostly inhibitors. hit rate 3.5% among 310,000;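 also: the enzyme is Sfp with the accession as filed and its product quenches rhodamine fluorescence; 0% = enzyme reaction without inhibitor and -100% = no enzyme wells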
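After 15 min at room temperature with compound, 15 nM Sfp received 5 uM rhodamine-CoA plus 12.5 uM BHQ-2-ybbR (50 mM Hepes pH 7.6, 10 mM MgCl2). Rate came from the fluorescence difference over 30 min, ex 525/em 598 nm.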
Gal4-VP16 FLuc – VP16 counterscreen qHTS for inhibitors of ROR gamma transcriptional activity | Drosophila S2 Gal4-VP16 UAS-luciferase, luminescence, 20 h | Potency, µM (top dose mostly 53.6 µM), for the others: at the top dose activity, negative = inhibition, hits mostly inhibitors | hit rate 3.5% among 310,000 | AID 2546, 2010;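 also: Gal4-VP16 expression switched on by copper sulfate through the metallothionein promoter; nearly all actives have a fitted effect of over 50% in size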
PLK1 PBD inh – qHTS for Inhibitors of PLK1-PDB (polo-like kinase 1 - polo-box domain): Primary Screen; hit rate 2.8% among 360,000; Plk1 PBD binding of FITC phosphopeptide, fluorescence polarization; Potency, µM, inactives show max response, negative = inhibition, most hits filed as inhibitors; also: series mostly up to about 57 µM; nearly all actives have a fitted effect of over 65% in size
RORgamma inh – qHTS for inhibitors of ROR gamma transcriptional activity; Nuclear receptor ROR-gamma (Mus musculus), P51450; Drosophila S2 Gal4-RORgamma UAS-luciferase reporter, 20 h; Potency, µM (titrated, usually from 53.6 µM), without a hit: at the top dose activity change, negative = inhibition, actives largely listed as inhibitors; hit rate 5.4% among 310,000; AID 2551, 2010; also: nearly all actives have a fitted effect of over 60% in size
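ROR gamma transcriptional activity was tracked as Gal4-UAS luciferase output in stably transfected Drosophila Schneider cells, with compound added 1 hr before 700 uM copper sulfate induction and a 20 hr ambient-temperature incubation.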
* hit, by the source's call; u = inconclusive; x = not tested or not shown; [ ] = another dose, or the depositor's remark. An excerpt weighted towards active compounds, which were near 12% of everything screened. Unless noted, calls follow the shape of the dose curve; as a rule, active = well fitted curve in the direction sought with a large enough effect; inconclusive = small, poorly fitted or top-dose-only effect, or another doubt; inactive = no such curve, though single readings can be large; an effect the other way counts as inactive or inconclusive. Unless noted, % is scaled to controls: 0 for no effect and ±100 for the full control effect; potency is read from the fitted curve at half-maximal effect.

SMILES | ALDH1A1 inh | Sfp PPTase inh | Gal4-VP16 FLuc | PLK1 PBD inh | RORgamma inh
Clc1cnc(N/N=C/c2ccco2)c(Cl)c1 | -4% | 79µM* | 13µM* | -5% | 5.6µM*
C[C@H](Cc1nc2c(cnn2-c2ccccc2Cl)c(=O)[nH]1)C(F)(F)F | x | -21% | 1% | x | 0%
COc1cc(OC)c2c(-c3cccc(-c4ccc(OC)c(F)c4)c3)cc(=O)oc2c1 | u | -3% | -12% | -6% | 6%
Cc1ccc(C)c(-n2nnnc2Sc2nnnn2-c2ccccc2)c1 | 22µM* | 4% | u | -13% | u
Cc1nc2ncccn2c1-c1csc(Nc2ccc(O)cc2)n1 | -7% | u | 22% | -6% | -42%
O=C(O)c1cccc(S(=O)(=O)Nc2ccc(O)c(Sc3nc4ccccc4s3)c2)c1 | -12% | -2% | -4% | 21µM* | -8%
CC(=O)c1c(C)[nH]c(C(=O)Nc2nc(-c3ccc(Cl)cc3)cs2)c1C | u | -4% | u | -6% | u
CCC1(CC)Cc2ccccc2C(=C(C#N)C#N)N1 | -12% | -2% | 22% | -2% | u
O=C(N/N=C/C1C(c2ccccc2)C1(Cl)Cl)c1cccc(Cl)c1 (stereo not drawn) | 7.1µM* | 10% | 4.5µM* | -10% | 2.8µM*
COc1ccc2c(c1)C(c1ccc3c(c1)OCO3)CC(=O)O2 (stereo not drawn) | -3% | -25% | 7% | x | 4%
N#Cc1cccc(-c2cncnc2-n2ccnc2)c1 | 8% | u | 14% | x | -19%
COc1cccc(-c2cc(=O)c3ccc(OC)cc3o2)c1 | u | 8% | -1% | x | 1%
COc1ccc(/C=C/C(=O)c2ccc(C)c([N+](=O)[O-])c2)cc1O | 22µM* | 79µM* | 16µM* | -25% | -84%
C[C@@H]1CN([C@H](C)CO)C(=O)CCCn2cc(nn2)CO[C@H]1CN(C)C(=O)c1ccccc1 | x | x | x | -5% | x
COC(=O)[C@@]1(Cc2ccccc2)C=C[C@@H](C)N1C(=O)c1ccccc1 | 40µM* | 5% | 9% | x | -14%
CCCCc1cc(=O)oc2c(CN(C)C)c(O)ccc12 | u | 15% | 0% | -4% | -8%
O=C1C(O)=CC(=C(c2ccccc2)c2ccccc2)c2ccccc21 | x | x | x | -8% | x
CC(C)Cn1c(-c2ccc(Br)o2)n[nH]c1=S | 10µM* | -19% | u | -28% | 6.3µM*
Oc1c(C(c2ccccc2)N2CCCCC2)ccc2ccccc12 (stereo not drawn) | x | x | x | 3µM* | x
Cc1c(NC(=S)NC(=O)c2cccc(Br)c2)c(=O)n(-c2ccccc2)n1C | x | -9% | 8% | -21% | -8%
COc1ccc(C(=O)N/N=C/c2ccc(OC)c(COc3c(F)c(F)cc(F)c3F)c2)cc1 | x | -5% | u | 0% | u
COc1ccc(/C=N/NC(=S)NCC2CCCO2)cc1 (stereo not drawn) | x | 18% | 11µM* | 5% | 2.8µM*
Cc1ccc(NS(=O)(=O)c2ccc(C(=O)NCC3CCCO3)cc2)cc1 (stereo not drawn) | 14% | 18% | 3% | -7% | u
Nn1c(Cc2ccccc2)n[nH]c1=S | 7% | 9% | -13% | 0% | 3%
Cc1csc2nc(CSc3nc4ccccc4o3)c(Br)n12 | 22µM* | -12% | u | -5% | u
SMILES | ALDH1A1 inh | Sfp PPTase inh | Gal4-VP16 FLuc | PLK1 PBD inh | RORgamma inh
CCOC(=O)c1c(NC(=O)C2CCCCC2C(=O)O)sc2c1CCCCC2 (stereo not drawn) | 0% | -5% | -2% | u | 16%
CC(Oc1cccc(Cl)c1)C(=O)Nc1ccncc1 (stereo not drawn) | -2% | -6% | 13µM* | -10% | u
Cc1cccc(C(=O)N2CCNC(=O)C2CC(=O)Nc2cccc(Cl)c2)c1 (stereo not drawn) | x | 22% | -9% | -4% | 6%
Cc1ccc(S(=O)(=O)N/N=C/c2ccccc2F)cc1[N+](=O)[O-] | x | 13% | x | u | x
COc1ccc(CCNC(=S)Nc2ccc(C(C)C)cc2)cc1 | x | u | u | -11% | 2.5µM*
O=C(OCCN1C(=O)c2cccc3c(N4CCOCC4)ccc(c23)C1=O)c1cccc(Cl)c1 | 6% | 5% | -19% | 21µM* | 7%
O=C1CCCc2c1cc(C(=O)NCc1ccco1)c(=O)n2-c1ccc(Cl)cc1 | u | 56µM* | x | -3% | 0%[0.365 µM]
O=C(CSc1ccc([N+](=O)[O-])cc1)NNC(=O)c1ccccc1F | x | 1% | 3% | 9.5µM* | 2%
CCC(=O)c1cc(F)c(N2CCN(C(=O)Cc3ccccc3)CC2)cc1C | u | -7% | 13µM* | -12% | 11%
CC(C)CNc1ncnc2c1ncn2[C@H]1CN(C2CCCC2)C[C@@H](CO)O1 | x | x | x | -13% | x
CCOc1cc2[nH]c(=S)n(CCCN3CCN(C)CC3)c(=O)c2cc1OCC | x | x | x | -12% | x
CN1C(=O)c2c(sc3c2CCCC3)NC1c1ccccc1O (stereo not drawn) | u | 40µM* | u | x | 40%
COc1ccc(-c2csc(Nc3ccc(S(N)(=O)=O)cc3)n2)cc1OC | 2% | -20% | -16% | 8.4µM* | 33%
Nc1nc2[nH]c(=O)[nH]c2c(=O)[nH]1 | 11% | 4% | 0% | x | -15%
COc1ccc(C(=S)N2CCCCCC2)cc1 | u | -1% | -7% | 27µM* | -30%
CSc1ccc(CN2CCC2(C)C(=O)Nc2ccc3c(c2)OCO3)cc1 (stereo not drawn) | x | x | x | 0% | x
CCOC(=O)C1(NC(=O)C2(N3C(=O)c4ccccc4C3=O)CCCC2)CCCC1 | x | x | x | -9% | x
O=C(NC(=S)NCC1CCCO1)c1ccc(Cl)cc1Cl (stereo not drawn) | -9% | 13% | u | -2% | 11µM*
O=C(NCc1n[nH]c(=S)n1-c1ccc(Cl)c(Cl)c1)c1cccs1 | 7% | 89µM* | 6% | -24% | 16µM*

From PubChem
